These results are taken from PubChem BioAssay (EPA / NIEHS).

Activity calls are given as the source filed them. How the source made its calls: active means hit-call score of the fitted dose curve at least 0.9, where 1 is the maximum; inactive means score below 0.9.

The nature of the assay: APR_HepG2_P-H2AX_24hr: Apredica 24-hour HepG2 Assay for H2AX Phosphorylation (AID 2282920). To be noted: high-content imaging, actives raise or lower the signal. The procedure:
APR_HepG2_24hr is a cell-based, multiplexed-readout assay that uses HepG2, a human liver cell line, with measurements taken at 24 hours after chemical dosing in a 384-well plate.APR_HepG2_P-H2AX_24hr is one of 10 assay component(s) measured or calculated from the APR_HepG2_24hr assay. It is designed to make measurements of dna content, a form of viability reporter, as detected with fluorescence intensity signals by HCS Fluorescent Imaging technology.Data from the assay component APR_HepG2_P-H2AX_24hr was analyzed into 1 assay endpoint. This assay endpoint, APR_HepG2_P-H2AX_24hr, was analyzed with bidirectional fitting relative to DMSO as the negative control and baseline of activity. Using a type of viability reporter, measures of protein for gain or loss-of-signal activity can be used to understand the signaling at the pathway-level as they relate to the gene . Furthermore, this assay endpoint can be referred to as a primary readout, because this assay has produced multiple assay endpoints where this one serves a signaling function. To generalize the intended target to other relatable targets, this assay endpoint is annotated to the dna binding intended target family, where the subfamily is cellular response to DNA damage stimulus.
Cells were treated with dimethyl sulfoxide (DMSO) as a solvent control at a final concentration of 0.5% v/v or with compounds in DMSO with a resulting final DMSO concentration of 0.5% v/v. Compound treatment was done at concentrations of 0.39, 0.78, 1.56, 3.12, 6.24, 12.5, 25, 50, 100, and 200 uM in duplicate on each plate. Cells were treated with compounds for 1, 24, or 72 hr. Carbonyl […] m-chloro-phenylhydrazone (CCCP) and taxol were used as positive controls for mitochondrial function and cytoskeletal stability, respectively; DMSO served as the negative control for this experiment. Cells were fixed by the direct addition of 50 uL formaldehyde in Hank's Balanced Salt Solution (HBSS) to a final concentration of 3.7%. After incubation in the fixation medium for 30 min at room temperature (293-298 K), cells were rinsed twice with HBSS and treated with cell permeabilization buffer (16 uL of 0.5% Triton X-100) for 10 min at room temperature (293-298 K) before labeling. For mitochondrial membrane potential and mitochondrial measurements, pre-fixed cells were incubated with 50 uL of MitoTracker Red CMXRos (Invitrogen) at a concentration of 250 nM for 30 min before fixation. In the remaining cases, post-fixed cells were labeled by incubation with a multiplexed mixture of primary antibodies in HBSS for 60 min at room temperature (293-298 K) to detect immunoreactivity of c-Jun (1:500), phospho-histone H3 (1:100), phospho-histone H2A.x (1:200), p53 (1:400), alpha-tubulin (1:200) and Hoechst 33342 (2 ug/mL). Cells were labeled for multiplexed imaging on two separate plates: a) Hoechst 33342, MitoTracker Red, phospho-histone H3, and alpha-tubulin, and b) Hoechst 33342, phospho-histone H2A.x, and c-Jun. A final rinse with HBSS (50 uL) was performed before analysis. The primary and secondary antibodies for the proteins were phospho-histone H3 (rabbit anti-phospho-histone H3 and FITC-donkey anti-rabbit IgG), phospho-histone H2A.x (mouse anti-phospho-histone H2A.x and FITC-donkey anti-mouse IgG), c-Jun (rabbit anti-phospho-c-Jun and Cy3-donkey anti-rabbit IgG), p53 (sheep anti-p53 and Cy5-donkey anti-sheep IgG), alpha-tubulin (mouse anti-alpha-tubulin and Cy5-donkey anti-mouse IgG). These antibodies are available as the CellCiphr HepG2 assay kit (Millipore).Digital images of each well were captured using a Cellomics ArrayScan VTI (Thermo Scientific Cellomics) (0.8 NA objective, 0.63x optical coupler, and XF-93 filter set) at 20x magnification. The images were acquired using the autofocus feature of the ArrayScan instrument, which entails the following steps. First, the camera focuses on channel 1 (Hoechst 33342), where nuclei are identified. Second, a Z offset of 1 um is used for capturing mitochondria (MitoTracker Red). […]
Take `CC(C)(c1ccccc1)c1ccc(O)cc1`: the call was inactive.
As for `NS(=O)(=O)C(F)(F)C(F)(F)C(F)(F)C(F)(F)C(F)(F)C(F)(F)C(F)(F)C(F)(F)F`, the AC50 is 100 µM (active).
For the compound `Cc1cc(-c2ccc(N)c(C)c2)ccc1N`, the compound was called inactive.
On to `Clc1ccc(C(c2ccccc2Cl)C(Cl)(Cl)Cl)cc1` (stereo not given), for which the AC50 is 82.8 µM (active).
Still for that read-out and setting: as for `O=C(O)C(F)(F)C(F)(F)C(F)(F)C(F)(F)C(F)(F)C(F)(F)C(F)(F)C(F)(F)C(F)(F)F`, the figure is 113 µM (active); as for `ClC1=C(Cl)[C@]2(Cl)[C@@H]3[C@@H](Cl)[C@H]4O[C@H]4[C@@H]3C1(Cl)C2(Cl)Cl`, 62.3 µM (active).
`CCCCCCCCOC(=O)c1ccccc1C(=O)OCCCCCCCC`: the result was inactive.
Same read-out and setting: then `O=S(=O)(O)C(F)(F)C(F)(F)C(F)(F)C(F)(F)F`, with “inactive”.
With `Cc1cc(O)ccc1Cl`, the compound was called inactive.
Still for that read-out and setting: as for `CCSC(=O)N(CC)C1CCCCC1`, the entry is “inactive”; as for `Nn1cnnc1`, “inactive”.
Take `CCC(C)(c1ccc(O)cc1)c1ccc(O)cc1`: the half-maximal activity concentration (AC50) is 104 µM (active).
Consider `O=NN(c1ccccc1)c1ccccc1`, for which the outcome was inactive.
As for `CCOP(=S)(OCC)SCSC(C)(C)C`, the compound was classed as inactive.
Regarding `CCCCCCOC(=O)c1ccccc1C(=O)OCCCCCC`, the compound was classed as inactive.
Still for that read-out and setting: as for `Cc1ccc(O)c(C)c1`, the entry is “inactive”.
Take `ClC1=C(Cl)[C@]2(Cl)[C@@H]3[C@@H]4C[C@@H]([C@H]5O[C@@H]45)[C@@H]3[C@@]1(Cl)C2(Cl)Cl`: the compound was called inactive.
On the same count and under the same terms, as for `C=CC(=O)NCNC(=O)C=C`, the entry is “inactive”.
For `CCC(C)c1cc([N+](=O)[O-])cc([N+](=O)[O-])c1O` (stereo not given), the half-maximal activity concentration (AC50) is 67.4 µM (active).
Turning to `CCCCCCCCCc1ccc(O)cc1`, the call was inactive.
On the same count and under the same terms, then `CC#Cc1cc(C)nc(Nc2ccccc2)n1`, with “inactive”.
Same read-out and setting: as for `C1CC2OC2CC1C1CO1` (stereo not given), the entry is “inactive”; as for `ClC1=C(Cl)[C@]2(Cl)[C@@H]3[C@H]4C[C@H]([C@@H]5O[C@H]45)[C@@H]3[C@@]1(Cl)C2(Cl)Cl`, “inactive”.
With `Oc1ccc(C(c2ccc(O)cc2)(C(F)(F)F)C(F)(F)F)cc1`, the outcome was inactive.
Take `C=CC(N)=O`: the result was inactive.
The same measure, in the same setting: then `CCOCCOC(C)=O`, with “inactive”; and `CC(C)C(=O)OCC(C)(C)C(OC(=O)C(C)C)C(C)C` (stereo not given), with “inactive”.
For the compound `CCCCCCCCCC[N+](C)(C)CCCCCCCCCC`, the AC50 is 6.27 µM (active).
Consider `O=C(NC(=O)c1cc(F)c(F)cc1Cl)Nc1cc(F)ccc1N1CCC(C(=O)O)CC1`, for which the call was inactive.
`O=C(O)C(F)(F)C(F)(F)C(F)(F)C(F)(F)C(F)(F)F`: the outcome was inactive.
As to `Oc1c(Cl)c(Cl)c(Cl)c(Cl)c1Cl`, the compound was classed as inactive.
The same measure, in the same setting: as for `CN(C)CCO`, the entry is “inactive”; as for `Clc1ccc(C(Cl)(Cl)Cl)cc1`, “inactive”.
Consider `Nc1ccc(-c2ccc(N)cc2)cc1`, for which the half-maximal activity concentration (AC50) was 91.2 µM (active).
Take `CCCN(CCC)N=O`: the outcome was inactive.
Still for that read-out and setting: then `COc1ccc(O)c(C(C)(C)C)c1`, with “inactive”.
On to `CC1=C2C[C@H]3[C@@H](CC=C4C[C@@H](O)CC[C@@]43C)[C@@H]2CC[C@]12O[C@@H]1C[C@H](C)CN[C@H]1[C@H]2C`, for which the AC50 was 33.4 µM (active).
Consider `Cc1cccc([N+](=O)[O-])c1`, for which the compound was called inactive.
On to `CCC(=O)O[C@H]1CC[C@H]2[C@@H]3CCC4=CC(=O)CC[C@]4(C)[C@H]3CC[C@]12C`, for which the AC50 was 108 µM (active).
As to `CC(c1ccc(O)cc1)(c1ccc(O)cc1)c1ccc(O)cc1`, the AC50 was 111 µM (active).
